Our source for the growth values is PubChem BioAssay (NCI).

SMILES strings stand for the structures. About 83,000 compounds went through this panel and 20% of them were active in at least one assay; those are over-represented in the sample as a whole.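 The test compound was applied at a single concentration to cells in 96-well plates for 48 hours, and percent growth was recorded.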 A number with no mark means an inactive call. Activity calls are given as the source filed them. Rule for the calls: active = growth percent below 10; inactive = the rest.

Holding throughout (assay): NCI-60 one-dose screen, 48 h (100 = growth as untreated, 0 = no growth, -100 = all killed)
Common to all, as to settings: 10 µM unless noted

Assay [1] deals with NCI-H23 lung.
Assay [2] has as its system NCI-H226 lung.
In assay [3] the test system is NCI-H322M lung.
For assay [4], the system named is NCI-H460 lung.
For assay [5], the system named is HOP-92 NSCLC.
Assay [6] deals with NCI-H522 lung.
Assay [7] concerns A549/ATCC NSCLC.
In assay [8] the test system is 786-0 renal.
For assay [9], the system named is COLO 205 colon.
The test system of assay [10] is HOP-62 NSCLC.

Turning to `C#CCOC(=O)/C=C/c1cn(-c2ccccc2)nc1-c1ccc(OC)cc1`, the growth in assay [1] is 89.1%; in assay [2], 81.6%; in assay [3], 99.4%; in assay [4], 95.1%; in assay [5], 60.8%; in [6], 50%. The growth in assay [7] was 77.5%; in [8], 98.9%; in assay [9], 121%.
With `COC(=O)[C@]1(C)CCC[C@]2(C)[C@H]3C[C@H]4C(C(C)C)=C[C@]3(CC[C@H]21)[C@@H]1C(=O)CC[C@H](OCCC#N)[C@@H]14`, the growth is 84.7% in [1]; 74.3% in assay [2]; 106% in [3]; 94.7% in [4]; 76.6% in assay [5]; 89.9% in assay [6]. The growth in assay [7] was 92.2%; in assay [8] it was 81%; in assay [9] it was 85.2%.
As for `O=C(/C=C/c1cn(-c2ccccc2)nc1-c1ccc(Cl)cc1)c1ccc(F)cc1`, the growth is 69.9% in [1]; 85.8% in [2]; 77.2% in assay [3]; 74% in assay [4]; 99.2% in [5]; 87.1% in assay [6]. For the same compound, the results for the growth in assay [7], in [8] and in assay [9] were 79.7%, 62.8% and 93.4%, respectively.
Take `COC(=O)/C=C1/SC(=Nc2ccc(C(F)(F)F)cc2)N(CCc2c[nH]c3ccc(O)cc23)C1=O`: the growth in assay [1] was 18.6%; in assay [2], 1.54% (active); in assay [3], 6.96% (active); in assay [10] it was -26.6% (active); in assay [5], -54% (active); in [6] it was -40.6% (active). For the same compound, the growth in [8] was -59.5% (active); in assay [9] it was -58.9% (active).
Consider `O=C(/C=C/c1cccc(Cl)c1)c1cccc(OCCCOc2cccc(C(=O)/C=C/c3cccc(Cl)c3)c2)c1`, for which the growth in [1] is 89.2%; in assay [2], 96.3%; in assay [3] it was 106%; in assay [4], 103%; in assay [5], 66.8%; in assay [6], 87.4%. The growth in [7] is 100%; in assay [8] it was 98.8%; in assay [9] it was 106%.
With `C=CC(=O)N1CCN(c2cccc(Oc3nccc(Nc4nnc(-c5ccc(Br)cc5)s4)n3)c2)CC1`, the growth in assay [1] is 79%; in assay [2], 88.8%; in assay [3] it was 92.3%; in assay [5] it was 88.3%; in [6], -2.86% (active); in assay [7], 47.3%. Moreover, the growth is 73.5% in assay [8] and 63.4% in assay [9].
With `COCCOc1cc2ncnc(N3CCN(c4cc(S(C)(=O)=O)c(C)cc4Cl)CC3)c2cc1OCCOC`, the growth was 81.9% in [1]; 81.4% in [2]; 105% in assay [3]; 102% in [4]; 53.3% in assay [5]; 90.6% in assay [6]. Moreover, the growth in assay [7] was 90.6%; in assay [8], 105%; in assay [9], 97.1%.
On to `CCCCC1=C(P(=O)(O)O)N[C@H](C(=O)O)CS1`, for which the growth in [1] was 97.5%; in [2], 95.5%; in assay [3], 73.8%; in [4] it was 107%; in assay [5] it was 89.5%; in assay [6], 83.2%. The growth in [7] is 92%; in [8] it was 95.1%; in assay [9], 108%.
Regarding `CC1CN(S(=O)(=O)c2oc(-c3ccc(Cl)cc3)nc2C#N)CC(C)O1` (centres undefined), the growth is 77.8% in assay [1]; 87.4% in assay [2]; 97.9% in assay [3]; 103% in [4]; 76.3% in [5]; -16.2% (active) in [6]. Moreover, the values for the growth in assay [7], in assay [8] and in assay [9] were 100%, 79% and 2.95% (active), respectively.
As to `CCOc1nc(-c2ccccc2)cc2c(O)c(C(=O)N/N=C/c3ccccc3)[nH]c(=O)c12`, the growth was 111% in assay [1]; 106% in assay [2]; 128% in [3]; 114% in assay [4]; 107% in assay [5]; 74.4% in assay [6]. Also, the growth was 114% in assay [7], 112% in assay [8] and 111% in [9].
Consider `O=S(=O)(Nc1cc(Cl)ccc1Cl)c1ccc(-c2cnc(C3CC3)o2)cc1`, for which the growth in assay [1] was 52.8%; in assay [2], 40.3%; in assay [3], 59.4%; in assay [4], 24.8%; in assay [5], 40.4%; in assay [6], 0.738% (active). Further, the growth in assay [7] is 45.2%; in assay [8] it was 33%; in [9] it was 43.5%.
On to `CC/C(=C(/c1ccc(Cl)cc1)c1ccc(OCCN2CCCCC2)cc1)c1ccc(OC)cc1`, for which the growth in assay [1] was 50.8%; in assay [2], 81.3%; in [3], 81%; in assay [4], 32%; in [5], 57%; in [6], 65.1%. In addition, the growth in assay [7] is 56.1%; in [8], 52%; in assay [9], 40.4%.
With `CCC(C)(C)C(=O)O[C@H]1C[C@@H](C)C=C2C=C[C@H](C)[C@H](CC[C@@H]3CC(SCCN)CC(=O)O3)[C@H]21` (some centres undefined), the growth is 98.2% in [1]; 98.3% in assay [2]; 97.4% in assay [3]; 107% in assay [4]; 34.6% in [5]; 65.4% in [6]. Also, the figures for the growth in [7], in assay [8] and in assay [9] were 75.7%, 102% and 82.8%, respectively.
For `O=C1C(=O)N(Cc2ccc(-c3ccccc3)cc2)c2ccc(OC(F)(F)F)cc21`, the growth was 41.4% in [1]; 73.6% in [2]; 102% in assay [3]; 83.3% in assay [4]; 60.8% in assay [5]; 31.1% in [6]. For the same compound, the growth in assay [7] is 92.9%; in assay [8], 41.6%; in [9] it was 82.7%.
In the case of `O=C1NC2(Nc3ccccc31)C(=O)Nc1c(Cl)cc(Cl)cc12` (centres undefined), the growth in [1] is 104%; in assay [2] it was 93.8%; in [3] it was 110%; in [5], 106%; in [6], 103%; in assay [7] it was 110%. Further, the growth in assay [8] was 103%; in assay [9] it was 119%.
Consider `Oc1c(I)cc(I)cc1CNCc1ccccn1`, for which the growth was 52.4% in assay [1]; 62.5% in assay [2]; 40.1% in assay [3]; 19.9% in assay [4]; 63.2% in assay [5]; 4.61% (active) in assay [6]. For the same compound, the growth in assay [7] was 23.6%; in assay [8], 36.1%; in [9], 74.1%.
Regarding `CCCCCCC12CCC(=O)N1CCc1cncn12` (centres undefined), the growth in assay [1] is 108%; in [2], 99.8%; in assay [3] it was 109%; in assay [4], 105%; in assay [5] it was 113%; in assay [6], 90%. Further, the growth is 112% in [8] and 106% in assay [9].
For the compound `CN(/C(N)=N/N=C/c1c2ccccc2cc2ccccc12)C1CCCCC1`, the growth is 16.1% in [1]; 64.3% in assay [2]; 73.6% in assay [3]; -5.84% (active) in assay [5]; 40.9% in assay [6]; 43.4% in assay [7]. In addition, the growth in assay [8] was 49.5%; in assay [9], -55.5% (active).
Turning to `Cc1ccccc1/C=C/C(=O)c1cccc(OCCCOc2cccc(C(=O)/C=C/c3ccccc3C)c2)c1`, the growth in assay [1] is 88.5% [3 µM]; in assay [2], 88.9% [3 µM]; in assay [3] it was 106% [3 µM]; in [10], 114% [3 µM]; in assay [5] it was 85.9% [3 µM]; in assay [6], 80.5% [3 µM]. Further, the values for the growth in assay [7], in assay [8] and in assay [9] were 86% [3 µM], 103% [3 µM] and 110% [3 µM], respectively.
As to `C=C(C)[C@@H]1CC[C@]2(C(=O)O)CC[C@]3(C)[C@H](CC[C@@H]4[C@@]5(C)CCC(NC(=O)c6cccc(OC(C)=O)c6OC(C)=O)C(C)(C)[C@@H]5CC[C@]43C)[C@@H]12` (some centres undefined), the growth was 1.89% (active) in assay [1]; -17.4% (active) in assay [2]; 8.78% (active) in assay [3]; -39.4% (active) in [4]; -11% (active) in [5]; -11.4% (active) in assay [6]. The results for the growth in assay [7], in assay [8] and in assay [9] were -6.31% (active), -3.81% (active) and -11.3% (active), respectively.
As to `O=C(Nc1cccc(Cl)c1)Nc1cccc(Cn2c(=O)[nH]c3ccc(Oc4ncccn4)cc3c2=O)c1`, the growth was 33.1% in assay [1]; 64.4% in assay [2]; 66.1% in assay [3]; 42.8% in assay [4]; 43.7% in assay [5]; 25.6% in assay [6]. For the same compound, the figures for the growth in assay [7], in assay [8] and in [9] were 40.4%, 71.4% and 48.3%, respectively.
For the compound `CC(=O)n1nc(C(=O)OC(C)(C)c2ccccc2)c2ccccc21`, the growth in assay [1] was 94.2%; in [2] it was 85.7%; in assay [3], 87.9%; in assay [4], 100%; in [5], 94.1%; in assay [6], 85.5%. Further, the growth in assay [7] is 91.8%; in assay [8], 96.8%; in assay [9] it was 107%.
`O=C(Nc1ccc(Oc2cccc(F)c2)c(Cl)c1)c1cccnc1`: the growth was 44.9% in assay [1]; 56.9% in [2]; 50.8% in assay [3]; 24.7% in assay [4]; 63.4% in [5]; 36.2% in assay [6]. The growth in assay [7] is 35.5%; in assay [8] it was 40.9%; in assay [9], 22.7%.
As to `CN1C(=O)/C(=C\c2nc([P+](c3ccccc3)(c3ccccc3)c3ccccc3)c(N3CCOCC3)o2)SC1=S`, the growth in assay [1] is 81.6%; in assay [2] it was 106%; in [3], 91.2%; in assay [4] it was 97.6%; in [5], -33.6% (active); in [6] it was 93.6%. Also, the values for the growth in assay [7], in [8] and in assay [9] were 86.1%, 97.5% and 88.1%, respectively.
Consider `CS(=O)(=O)Nc1cc(-c2ccc3ncnc(Nc4ccc5c(cnn5Cc5cccc(F)c5)c4)c3c2)cnc1Cl`, for which the growth in assay [1] is 10.4%; in [2], 20.8%; in assay [3], -5.63% (active); in assay [4], 22.8%; in assay [5] it was -20.1% (active); in assay [6] it was -11% (active). Further, the growth in [7] is 23.6%; in [8], 13.3%; in assay [9], -20.2% (active).
Regarding `COc1ccc(-c2ccc(=O)oc2-c2cc(OC)c(OC)c(OC)c2)cc1O`, the growth is 25.9% in assay [1]; 42.7% in assay [2]; 43.5% in [3]; -18% (active) in assay [4]; 89% in [5]; -11.7% (active) in assay [6]. Besides, the growth was 15.9% in assay [7], -6.12% (active) in assay [8] and 12.5% in assay [9].
Consider `N#Cc1nc(-c2ccccc2)oc1S(=O)(=O)N1CCN(c2ccccc2)CC1`, for which the growth in assay [1] was 74.9%; in [2], 87.2%; in assay [3], 95.6%; in assay [5], 116%; in [6], 58.6%; in [7], 99.9%. The growth in assay [8] is 99.8%; in assay [9], 122%.
Take `O=c1[nH]c(-c2ccccc2)nc2sc3cc(O)ccc3c12`: the growth is 84.6% in assay [1]; 79.6% in assay [2]; 81.2% in assay [3]; 84.1% in assay [4]; 94.8% in assay [5]; 75.5% in assay [6]. Besides, the results for the growth in assay [8] and in [9] were 79.3% and 110%, respectively.
Take `O=c1[nH]c(Cc2nc3ccccc3s2)nc2cc(Br)ccc12`: the growth in [1] was 86.1%; in assay [2], 76.8%; in assay [3], 88.8%; in assay [10], 37.6%; in [5] it was 84.9%; in assay [6], 58.7%. The growth in assay [7] was 61%; in assay [8], 68%; in assay [9], 88.3%.
